From PubChem BioAssay
HT1080-NT tox: kills 2HG-producing HT-1080-NT fibrosarcoma cells. HT-1080-NT fibrosarcoma viability, CellTiter-Glo ATP luminescence, 48 h. Potency, µM (series often up to 46.1 µM), for inactives: at the highest dose activity, negative = less viability, actives largely listed as cytotoxic. 1.6% of 360,000 active;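 further: NT is the 2HG producing partner of a matched IDH1 knockdown line; 0% = DMSO-treated cells and -100% = media-only wells without cells; nearly all actives have a fitted effect of over 55% in size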
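HT-1080-NT fibrosarcoma cells (2HG-overproducing), 750 cells/well in RPMI with 5% FBS, dosed after 2 h and incubated 48 h at 37C. CellTiter-Glo luminescence normalized to DMSO and no-cell wells; concentration-response curves fitted and classed.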
TGFb SMAD3 inh: inhibitors of TGF-b signaling | HepG2 CAGA-GFP TGF-b/SMAD3 reporter, GFP fluorescence, 18 h; TGF-beta stimulated, 500 pg/mL final | Potency, µM (series often up to 46.1 µM), inactives show top-dose activity, negative = inhibition, usual class: inhibitors | 1.2% of 410,000 active; further: on the % scale 0 is the no-effect control and ±100 the full control effect; nearly all actives have a fitted effect of over 65% in size
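Read-out: total well GFP (ex488/em500-530) summed from mean per-cell fluorescence. Cells: HEPG2 CAGA-GFP, 1% FBS DMEM, 18 h at 37 degrees C with 500 pg/mL final TGF-beta. Unstimulated wells served as the full-inhibition control; stimulated DMSO wells = 0%.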
HT1080 IDH1KD tx: kills HT-1080 cells with IDH1 knockdown | AID 686971 | HT-1080 IDH1 knockdown viability, ATP luminescence, 48 h | 2% of 360,000 active | Potency, µM (doses to about 46.1 µM), without a hit: at the top dose activity, negative = toxicity, usual class: cytotoxic;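 further: 0% = DMSO wells and -100% = cell-free medium wells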
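Using the IDH1-knockdown HT-1080 line run in the same batch and compound series as the NT line, viability after 48 h at 37 °C was determined by CellTiter-Glo luminescence and expressed as % activity.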
HepG2 tox: kills HepG2 cells in TGF-b inhibitor counter-screen; HepG2 CAGA-GFP viability, ATP luminescence, 18 h; AID 588856; Potency, µM (series often up to 46.1 µM), inactives show top-dose activity change, negative = cytotoxicity, actives largely listed as cytotoxic; 0.76% of 410,000 active
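CellTiter-Glo luminescence gave cytotoxicity after 18 hours at 37 degrees C. The cells were HepG2 CAGA-GFP in 1% FBS DMEM, stimulated with 500 pg/mL TGF-beta after compound addition. %Activity was normalised to no-cell wells (complete cell-killing) and DMSO (no toxicity), and curves were fitted and classified.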
ATXN2 expr inh: inhibitors of ATXN2 expression; Potency, µM (series often up to 57 µM), for the others: top-dose activity change, negative = inhibition, most hits filed as inhibitors; 0.72% of 360,000 active; HEK-293 ATXN2-luciferase reporter, luminescence, 24 h; further: on the % scale 0 is the no-effect control and ±100 the full control effect; nearly all actives have a fitted effect of over 55% in size
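qHTS (up to 57 uM final) was run with 24 h compound exposure of reporter cells at 37 °C. Each well was multiplexed: SteadyGlo luminescence measured ATXN2-luciferase expression after a fluorogenic Gly-Phe-AFC viability readout (25 uM final).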
S2 tox: reduces viability in counter-screen for ATXN expression inhibitors; S2 cells (HEK-293 line with an ATXN2-luciferase reporter) viability, CellTiter-Fluor protease fluorescence, 24 h; Potency, µM (titrated, usually from 56.7 µM), hits mostly cytotoxic; 0.49% of 400,000 active; further: nearly all actives have a fitted effect of over 40% in size
Starred values were filed as active, the others as inactive; i = inactive; u = inconclusive; x = not tested or not shown; ! = not active in a repeat; [ ] = dose if it differs, or a comment. Most compounds without a hit are left out; they make up all but 3.8% or so of the library. The call rests on the fitted dose curve; in most records, active means well fitted curve in the direction sought with a large enough effect; inconclusive means small, poorly fitted or top-dose-only effect, or another doubt; inactive means no such curve, though single readings can be large; an effect the other way counts as inactive or inconclusive. Potency means the concentration at half of the fitted maximal effect.

SMILES	HT1080-NT tox	TGFb SMAD3 inh	HT1080 IDH1KD tx	HepG2 tox	ATXN2 expr inh	S2 tox
CC(C)c1c(C(=O)NCC(C)(C)N2CCOCC2)cnn1-c1nccc(-c2ccccc2F)n1	x	x	x	x	x	i
CN(C)c1ccc(C=O)cc1[N+](=O)[O-]	x	-15%	x	-37%	x	x
CCOC(=O)N1CCC(NC(=O)c2cnn(-c3cccc(F)c3)c2-n2cccc2)CC1	x	0%	x	0%	x	x
Cc1cc(N)c2cc(NC(=O)/C=C/c3ccccc3Cl)ccc2n1	u	7.1µM*	u	7.1µM*	x	8.9µM*
COc1ccc(/C=N/NC(=O)c2cc3c(OC)ccc(OC)c3[nH]2)cc1O	2.3µM*	u	0.41µM*	-58%	0%	i
O=C(Nc1ccc(Cl)cc1)Nc1ccc(N2CCCC2)c(S(=O)(=O)Nc2ccccc2Cl)c1	u	u	6.5µM*	-32%	u	i
CC(O)CNCCCOc1ccc(Cl)cc1C(C)(C)C (stereo not drawn)	18µM*	u	u	-99%	34µM*	u
COc1ccc(COCC(O)CN2CCC(CN3C(=O)c4cccc5cccc(c45)C3=O)CC2)cc1OC (stereo not drawn)	u	-21%	u	-2%	-28%	u
O=c1cc(CCl)nc(Cc2c(Cl)cccc2Cl)[nH]1	23µM*	-9%	26µM*	-33%	u	u
COc1cc(OC)c(OC)cc1CCC(C)NCCC(c1ccccc1)c1ccccc1 (stereo not drawn)	u	14µM*	u	11µM*	x	16µM*
O=C(NCc1ccccc1)C1Cc2c(-c3ccc4c(c3)OCO4)ccnc2O1 (stereo not drawn)	u	-19%	0.41µM*	-2%	0%	u
CC(=O)OCC(=O)[C@@]1(O)[C@H](C)C[C@H]2[C@@H]3C=C(C)C4=Cc5c(cnn5-c5ccccc5)C[C@]4(C)[C@@H]3[C@@H](O)C[C@@]21C	x	x	x	x	27µM*	x
O=C(C=Cc1ccccn1)c1ccccc1O	0%	u	-15%	-42%	u	x
COc1ccc(CCNC(=O)c2cnn(-c3nccc(-c4ccco4)n3)c2C)cc1	x	x	x	x	x	i
O=C(Nc1ccc(C(=O)N2CCCCC2)cc1)c1ccccc1	-11%	2%	-18%	-40%	7%	i
CCCN(CCC)CCCNC(=O)Cn1ncn2c(cc3sc(CC)cc32)c1=O	x	-26%	x	-3%	x	x
Cc1oc(-c2ccccc2NC(=O)c2ccsc2)nc1CN(C)CC1CC=CCC1 (stereo not drawn)	x	x	x	x	x	i
CC(=O)c1cccc(-c2ccnc3c2CC(C(=O)Nc2cccc(NS(C)(=O)=O)c2)O3)c1 (stereo not drawn)	u	3%	18µM*	-72%	-30%	i
CCN(CC)c1ccc(/C=N/Nc2nc3ccccc3[nH]2)cc1	u	3%	u	-2%	x	5.6µM*
Cc1[nH]nc(-c2ccc(O)cc2O)c1-c1ccc(Cl)cc1	1%	u	-29%	-45%	-34%	i
O=C(N/N=C/c1c(O)ccc2ccccc12)c1ccc(CO)nc1	-16%	-5%	u	-23%	4µM*	i
COC(=O)[C@@H]1CCCN1Cc1ccc2c(c1)CN(Cc1ccc(OC)c(C)c1)CCO2	x	x	x	x	x	i
Cn1nnnc1Sc1ncnc2scc(-c3cccc(Br)c3)c12	x	u	x	-52%	8.9µM*	14µM*
Oc1oc(-c2ccccc2)nc1C=Nc1ccccc1	11%	u	23%	-17%	51%	i
COc1cccc(CNC(=O)c2cc3c(s2)-c2c(C)cccc2OC3)c1	x	u	x	-19%	1%	i
SMILES	HT1080-NT tox	TGFb SMAD3 inh	HT1080 IDH1KD tx	HepG2 tox	ATXN2 expr inh	S2 tox
Cc1c(OCC(=O)NC2CC(C)(C)NC(C)(C)C2)ccc2c1oc(=O)c1ccccc12	16%	10%	3%	-11%	18µM*	u
Cc1ccc(NC(=S)NNC(=O)c2c(Cl)c(C)nn2C)cc1	u	u	u	-24%	-4%	i
Cc1ccc(C)c(N2CCN(C(=S)Nc3ccc4nc(N5CCN(C)CC5)cc(C)c4c3)CC2)c1	u	u	u	10µM*	u	i
Cc1cccc(C(=O)NNC(=O)c2ccc(Cl)cc2)c1O	-21%	18%	-19%	-21%	-17%	i
COc1cc(-c2c(OC)cccc2OC)cc2c1OCCN(C(=O)CCC(=O)c1ccc(F)cc1)C2	x	x	x	x	x	i
COc1cccc(CNC(=O)c2c(C)nn(-c3cccc(C)c3)c2-n2cccc2)c1	x	0%	x	-28%	x	x
Cc1ccccc1/C=C/C12NC(=O)CN1c1ccccc1C2(C)C (stereo not drawn)	-16%	-12%	-8%	-14%	16%	i
c1ccc2nc(-c3cc4ccccc4s3)ccc2c1	x	-2%	x	-13%	x	x
CCn1ncc(C2=NOC(C(=O)Nc3ccc(C)cc3)C2)c1C (stereo not drawn)	4%	4%	-13%	-6%	-29%	i
O=C(CCc1nc2ccccc2c(=O)[nH]1)NCc1cccc(Cl)c1	21µM*	6%	u	-24%	-14%	i
CCOC(=O)c1c(-c2ccccc2)csc1NC(=O)CCN1C(=O)c2ccccc2C1=O	12%	-7%	8%	-4%	3%	i
Cc1cccc(CS(=O)(=O)c2ncc(Cl)c(C(=O)NCc3ccccc3)n2)c1	26µM*	3.2µM*	u	3.5µM*!	x	x
NS(=O)(=O)c1ccc(CNS(=O)(=O)c2cccc3nonc23)cc1	9%	0%	10%	6.3µM*	11%	i
O=C(c1cc2c(s1)CCCC2)N1CCN(S(=O)(=O)c2ccccc2)CC1	1%	0%	-3%	10µM*	4%	i
Cc1ccc(S(=O)(=O)Nc2ccc3c(c2)C(=O)N([C@H](C)CO)C[C@H](C)[C@@H](CN(C)Cc2ccccc2)O3)cc1	-3%	-1%	2%	-19%	2%	i
Cn1nnnc1Sc1ncnc2scc(-c3cccc(S(C)(=O)=O)c3)c12	x	u	x	-115%	8.9µM*	u
COc1ccc(OC)c(Nc2ncnc3c2cnn3-c2cccc(Cl)c2)c1	x	2%	x	-18%	-16%	u
COc1ccc2sc(N(Cc3cccnc3)C(=O)c3cccs3)nc2c1	x	-15%	x	2%	x	x
CCOC(=O)c1c(-c2cccs2)csc1NC(C)=O	-10%	0%	-14%	-21%	2%	i
